This experiment has as its target T1, TtCas6A (TTHA0078, Cas6) (Thermus thermophilus HB8).
T1 chain: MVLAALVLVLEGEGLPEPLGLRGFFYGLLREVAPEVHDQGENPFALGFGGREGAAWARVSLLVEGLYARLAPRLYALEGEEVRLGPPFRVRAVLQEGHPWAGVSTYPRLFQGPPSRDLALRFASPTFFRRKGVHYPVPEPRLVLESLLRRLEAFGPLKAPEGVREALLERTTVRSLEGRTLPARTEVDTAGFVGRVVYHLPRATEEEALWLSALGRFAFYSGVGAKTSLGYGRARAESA
The experiment is described as follows: EMSA; closing base pair; Kd in FIG. 24C only. The settings on record: chain copies: 2 stated (dimer in solution); hairpin; ssRNA; [20,25]. From the text: FIG. 22 illustrates that TtCas6A and TtCas6B both cleave repeats R1 and R3 and retain their cleaved products. (A) Sequences and predicted secondary structures of T. thermophilus CRISPR repeats. Sites of cleavage are indicated with blue arrows. TtCas6e (TTHB192) cleaves repeat R2, while TtCas6A (TTHA0078) and TtCas6B (TTHB231) both cleave repeats R1 and R3. (B) Cleavage product binding affinities of TtCas6A and TtCas6B enzymes. Maltose binding protein (MBP)-fused TtCas6A or TtCas6B were bound to in 5′-radiolabelled, vitro transcribed R1 and R3 RNAs. Bound and unbound fractions were resolved by electrophoresis on a native polyacrylamide gel and visualized by phosphorimaging. The data for these and all subsequent binding assays were fit with standard binding isotherms (solid line). […] RNA cleavage was monitored using denaturing polyacrylamide gel electrophoresis. […]
To test the importance of the stem sequence for substrate RNA recognition by TtCas6A, a series of EMSAs was performed using R1 repeat-derived RNAs that carried single base pair substitutions (C-G→A-U). […] This is consistent with the observation that the lower three C-G base pairs are specifically read out by Arg129. The binding defect observed upon mutation of the closing (uppermost) base pair could be due to loss of stability of the stem-loop structure, which is determined by the closing base-pair (Serra et al, 1993). […]
A general note: A gel shift assay detects complexes by their altered migration in electrophoresis.
Regarding GUUGCAAGGGAUUGAGCCCAGUAAUGGGAU, the binding signal is ~5 fold lower affinity than wild-type RNA.

For the origin of these results see patent US20150152398, “Endoribonuclease and Methods of Use Thereof” (The Regents of the University of California, published 2015).
